The values that follow come from PubChem BioAssay (NCI).

This is part of a sample that, as a whole, favours compounds with a hit. Of some 83,000 tested, about 20% had one in any assay.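 Testing used 96-well plates and a 48-hour single-concentration exposure. Example: -40 means 40% of the starting cells died.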 Values without a mark were called inactive. Calls of active or inactive are those of the source. The calls were made as follows: active = growth percent below 10; inactive = the rest.

Test systems include HCT-15 colon; HT29 colon; SNB-75 CNS; SNB-19 CNS; U251 CNS; PC-3 prostate; SK-MEL-5 melanoma; UACC-62 melanoma; LOX IMVI melanoma; SK-MEL-28 melanoma; EKVX NSCLC; SN12C renal; TK-10 renal; ACHN renal; CAKI-1 renal; A498 renal; CCRF-CEM leukemia; MOLT-4 leukemia; SK-MEL-2 melanoma; UO-31 renal.
Holding throughout (test): NCI-60 one-dose screen, 48 h (100 = growth as untreated, 0 = no growth, -100 = all killed)
What all share (conditions): 10 µM unless noted

Take `O=C(N/N=C/c1ccc(Cl)cc1)c1ccc(C(F)(F)F)nc1Nc1cccc(C(F)(F)F)c1`: the growth in the assay with HCT-15 colon is -5.13% (active); with HT29 colon it was 16.1%; in the assay with SNB-75 CNS it was 61.3%; in the assay with SNB-19 CNS it was 30.4%; with U251 CNS, 5.89% (active); in the assay with PC-3 prostate it was 9.4% (active). Besides, the growth with SK-MEL-5 melanoma was 33.1%; in the assay with UACC-62 melanoma, 26.7%; with LOX IMVI melanoma, -13.9% (active); in the assay with SK-MEL-28 melanoma it was -2% (active); in the assay on EKVX NSCLC, 17.7%; in the assay with SN12C renal, 4.9% (active). Further, the growth with TK-10 renal is 26.6%; in the assay on ACHN renal it was 13%; in the assay with CAKI-1 renal, -5.88% (active); in the assay on A498 renal, 12.6%; with CCRF-CEM leukemia it was 33.9%; with MOLT-4 leukemia, 2.2% (active).

On to `Cc1nc2ccccc2n1-c1ncnc2c1CC(C)c1ccccc1N2C` (stereo unspecified), for which the growth in the assay with HCT-15 colon is 75.4%; in the assay on HT29 colon, 59.5%; in the assay with SNB-75 CNS, 70.3%; in the assay with SNB-19 CNS it was 86%; in the assay on U251 CNS it was 78.8%; in the assay with PC-3 prostate, 67.2%. In addition, the growth in the assay on SK-MEL-5 melanoma is 91.3%; with UACC-62 melanoma, 71.2%; with LOX IMVI melanoma, 82.7%; with SK-MEL-28 melanoma it was 91.7%; in the assay with SK-MEL-2 melanoma, 78.3%; in the assay with EKVX NSCLC it was 92.7%. In addition, the growth in the assay with SN12C renal is 87.8%; in the assay on TK-10 renal, 97.4%; in the assay on ACHN renal, 93.2%; with CAKI-1 renal, 79.9%; with CCRF-CEM leukemia, 76.3%; in the assay on MOLT-4 leukemia, 60.3%.

On to `Clc1ccc2c(c1)N(CCCN1CCCC1)c1ccccc1S2`, for which the growth is 17.6% in the assay with HCT-15 colon; 21% with HT29 colon; 75.4% in the assay with SNB-75 CNS; 58.1% in the assay on SNB-19 CNS; 36.9% in the assay with U251 CNS; 18.6% in the assay with PC-3 prostate. Besides, the growth in the assay on SK-MEL-5 melanoma was -86.5% (active); in the assay with UACC-62 melanoma, -36.5% (active); with LOX IMVI melanoma, -52.5% (active); in the assay with SK-MEL-28 melanoma, 42.3%; in the assay with EKVX NSCLC, 51.6%; in the assay on SN12C renal, 15%. The growth with UO-31 renal was 40.1%; in the assay on TK-10 renal, 82.9%; with ACHN renal, 45%; in the assay with CAKI-1 renal it was 56%; in the assay on A498 renal, 36.6%; in the assay on MOLT-4 leukemia, 24.2%.

Turning to `COc1ccc2sc3c(NCCO)nc4ccccc4c3c(=O)c2c1`, the growth in the assay on HCT-15 colon was 81%; in the assay on HT29 colon, 101%; in the assay with SNB-75 CNS it was 103%; in the assay on SNB-19 CNS it was 95.4%; in the assay on U251 CNS it was 93.1%; in the assay on PC-3 prostate, 91.4%. Also, the growth was 93.7% in the assay on SK-MEL-5 melanoma; 94.5% with UACC-62 melanoma; 88% in the assay with LOX IMVI melanoma; 122% in the assay with SK-MEL-28 melanoma; 70.3% in the assay with EKVX NSCLC; 96.6% in the assay with SN12C renal. Also, the growth in the assay with UO-31 renal is 79.4%; in the assay on TK-10 renal, 103%; with ACHN renal it was 98.1%; in the assay on CAKI-1 renal, 90.5%; in the assay with A498 renal it was 48.7%; in the assay with CCRF-CEM leukemia it was 75.3%. Besides, the growth in the assay on MOLT-4 leukemia was 89.3%.

Consider `S=C(c1cccs1)N1CCN(c2cccc(Cl)c2)CC1`, for which the growth in the assay with HCT-15 colon was 88.7%; with HT29 colon, 89.8%; in the assay with SNB-75 CNS it was 100%; in the assay on SNB-19 CNS it was 102%; in the assay with U251 CNS, 93.7%; in the assay on PC-3 prostate, 89.5%. For the same molecule, the growth in the assay with SK-MEL-5 melanoma was 92.1%; in the assay with UACC-62 melanoma it was 88.1%; with LOX IMVI melanoma, 109%; in the assay on SK-MEL-28 melanoma it was 104%; in the assay on EKVX NSCLC it was 115%; in the assay with SN12C renal, 101%. Further, the growth in the assay on UO-31 renal is 88.8%; in the assay with TK-10 renal it was 101%; in the assay on ACHN renal, 100%; with CAKI-1 renal, 92.4%; in the assay with A498 renal it was 96.7%; with CCRF-CEM leukemia it was 87.9%. In addition, in the assay on MOLT-4 leukemia, the growth was 92.5%.

For `CC(C)C(=O)Nc1ccc(-c2nc(-c3cccc(OCCN4CCOCC4)c3)c(-c3ccnc(Br)c3)[nH]2)cc1`, the growth is 20.1% in the assay on HCT-15 colon; 16.9% with HT29 colon; -4.1% (active) with SNB-75 CNS; 51.4% in the assay on SNB-19 CNS; 25% with U251 CNS; 40.7% with PC-3 prostate. The growth in the assay on SK-MEL-5 melanoma was 45.8%; in the assay with UACC-62 melanoma, 33.5%; in the assay with LOX IMVI melanoma it was 27.7%; in the assay with SK-MEL-28 melanoma it was 43.9%; in the assay with EKVX NSCLC, 77.2%; in the assay on SN12C renal, 70.5%. For the same molecule, the growth in the assay with UO-31 renal was 12.4%; in the assay on TK-10 renal, 85.3%; in the assay on ACHN renal, 58.7%; in the assay on CCRF-CEM leukemia, 29%; with MOLT-4 leukemia, 10.6%.

Regarding `COc1ccc2nc(NCCCNCCO)c3sc4ccc(F)cc4c(=O)c3c2c1`, the growth with HCT-15 colon was -47.9% (active); with HT29 colon, -43.7% (active); in the assay with SNB-75 CNS it was 54.1%; in the assay on SNB-19 CNS it was 61.5%; with U251 CNS, -33.2% (active); in the assay with PC-3 prostate, 38.9%. For the same molecule, the growth was 85% in the assay on SK-MEL-5 melanoma; 65.7% in the assay on UACC-62 melanoma; -97% (active) with LOX IMVI melanoma; 68.9% with SK-MEL-28 melanoma; 89% in the assay with SK-MEL-2 melanoma; 61.1% in the assay on EKVX NSCLC. The growth with SN12C renal was 58.6%; in the assay with TK-10 renal it was 69.3%; with ACHN renal, 39.5%; with CAKI-1 renal, 7.45% (active); with A498 renal, 25.9%; with CCRF-CEM leukemia, -20.8% (active). In the assay on MOLT-4 leukemia, the growth is -10.4% (active).

As to `CCOC(=O)CC1C(COC(=O)NC)OC(n2cnc3c(NC(=O)Nc4ccccc4)ncnc32)C1O[Si](C)(C)C(C)(C)C` (stereo unspecified), the growth with HCT-15 colon was 52.2%; with HT29 colon it was 8.8% (active); with SNB-75 CNS it was 45.4%; with SNB-19 CNS, 99.1%; in the assay on U251 CNS it was 52%; in the assay with PC-3 prostate it was 32.4%. The growth in the assay on SK-MEL-5 melanoma is 23.5%; with UACC-62 melanoma it was 65.1%; with LOX IMVI melanoma, 48.6%; in the assay with SK-MEL-28 melanoma, 71.9%; in the assay on SK-MEL-2 melanoma, 60%; in the assay with EKVX NSCLC it was 67.5%. Also, the growth is 34.8% in the assay on SN12C renal; 87.7% with TK-10 renal; 25.8% with ACHN renal; 60.8% in the assay on CAKI-1 renal; 77.4% in the assay with A498 renal; 34.3% in the assay with MOLT-4 leukemia.
